The values below come from PMC5540273 (PLoS ONE, 2017).

Test systems include GRK4; GRK7; GSK3A; GSK3B; HCK; HIPK1; HIPK2; HIPK3; HIPK4.
What all share (settings): concentration: 1 μM, replicates: in singlicate; n = 1
A further experiment deals with T1, HASPIN.
T1 construct: gene GSG2
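Note: KINOMEscan kinase panel screen.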

Regarding `O=C(NOCC1CC1)c1ccc(F)c(F)c1Nc1ccc(I)cc1Cl`, the “%Inh” value in the experiment on GRK4 was 0%; with GRK7, 0%; with GSK3A, 0%; in the experiment with GSK3B it was 0%; with HASPIN it was 30%; with HCK, 0%. In addition, the “%Inh” value in the experiment with HIPK1, with HIPK2, in the experiment with HIPK3 and in the experiment with HIPK4 was 0% throughout.

On to `CC(C)Oc1ccc2c(-c3ccnc(Nc4ccc(N5CCN(C)CC5)cc4)n3)cnn2n1` [GW696155], for which the “%Inh” value turned out to be 84% in the experiment on GRK4; 0% in the experiment with GRK7; 0% with GSK3A; 6% in the experiment with GSK3B; 70% with HASPIN; 0% in the experiment with HCK. Further, the “%Inh” value is 97.2% with HIPK1, 98.7% with HIPK2, 98.5% with HIPK3 and 83% in the experiment on HIPK4.

Consider `CCn1cnc2c(N)ncnc21` [GW345098], for which the “%Inh” value is on record as 0% with GRK4; 0% in the experiment on GRK7; 6% with GSK3A; 9% with GSK3B; 25% with HASPIN; 30% in the experiment with HCK. Also, the “%Inh” value is 33% in the experiment with HIPK1, 5% with HIPK2, 30% with HIPK3 and 0% in the experiment with HIPK4.

`NS(=O)(=O)c1cccc(-c2ccc3nccc(-c4cccc(S(N)(=O)=O)c4)c3c2)c1` [GW867253]: the “%Inh” value in the experiment with GRK4 worked out at 26%; with GRK7, 0%; with GSK3A, 0%; with GSK3B, 52%; in the experiment with HASPIN, 64%; in the experiment on HCK, 20%. Also, the “%Inh” value with HIPK1 was 37%; with HIPK2 it was 29%; with HIPK3 it was 27%; with HIPK4, 0%.

Take `COc1cc2c(cc1OCCN1CCN(C)CC1)ncc1c3ccc(C#N)cc3[nH]c21`: the “%Inh” value with GRK4 was found to be 0%; with GRK7, 0%; in the experiment with GSK3A it was 0%; with GSK3B it was 0%; in the experiment on HASPIN, 76%; in the experiment with HCK it was 0%. Moreover, the “%Inh” value in the experiment with HIPK1 amounted to 97.6%; in the experiment with HIPK2, 100%; in the experiment with HIPK3, 96%; in the experiment on HIPK4, 55%.

`CC(=O)Nc1ccc(COc2ccc(Nc3ccnc4cc(-c5ccccn5)ccc34)cc2)cc1.Cl` [GW440148]: the “%Inh” value with GRK4 is 0%; in the experiment on GRK7, 0%; in the experiment with GSK3A, 34%; in the experiment on GSK3B, 12%; in the experiment on HASPIN it was 13%; with HCK it was 52%. Moreover, the “%Inh” value in the experiment with HIPK1 came to 0%; in the experiment with HIPK2 it was 0%; in the experiment on HIPK3 it was 12%; with HIPK4, 7%.

Regarding `Cc1cccc(-c2nc(-c3ccc(S(C)(=O)=O)cc3)sc2-c2ccncc2)c1`, the “%Inh” value with GRK4 was found to be 0%; with GRK7, 31%; in the experiment on GSK3A it was 0%; in the experiment on GSK3B it was 3%; in the experiment on HASPIN it was 0%; with HCK it was 11%. The “%Inh” value is listed as 8% in the experiment with HIPK1, 0% in the experiment with HIPK2, 15% in the experiment with HIPK3 and 4% with HIPK4.

For `Cc1ccc(NC(=O)c2ccnc(N3CCN(C)CC3)c2)cc1-c1ccc(C(=O)NCC2CC2)cc1` [GW775604], the “%Inh” value in the experiment with GRK4 worked out at 15%; in the experiment on GRK7, 0%; with GSK3A it was 0%; with GSK3B, 0%; in the experiment on HASPIN it was 0%; with HCK, 9%. The “%Inh” value in the experiment with HIPK1, in the experiment with HIPK2, in the experiment on HIPK3 and in the experiment on HIPK4 was 0% in each case.

In the case of `COc1cc2c(cc1OC[C@@H](O)CO)ncc1c3ccc(C#N)cc3[nH]c21`, the “%Inh” value in the experiment with GRK4 was determined as 73%; in the experiment on GRK7 it was 5%; in the experiment with GSK3A, 0%; in the experiment on GSK3B, 0%; in the experiment on HASPIN, 91.2%; with HCK, 4%. Besides, the “%Inh” value worked out at 94.4% in the experiment on HIPK1, 98% in the experiment on HIPK2, 94.2% with HIPK3 and 47% in the experiment on HIPK4.

On to `CNc1ncnc2[nH]ncc12` [SKF-18355], for which the “%Inh” value came out at 4% with GRK4; 0% in the experiment with GRK7; 0% with GSK3A; 25% in the experiment on GSK3B; 44% with HASPIN; 16% with HCK. For the same molecule, the “%Inh” value stood at 42% in the experiment with HIPK1, 0% in the experiment with HIPK2, 12% in the experiment with HIPK3 and 0% in the experiment on HIPK4.

For `Cc1cccc(-c2nc(Nc3ccc4ncsc4c3)c3ccccc3n2)n1` [GW867588], the “%Inh” value with GRK4 worked out at 0%; in the experiment with GRK7, 7%; in the experiment with GSK3A, 3%; in the experiment on GSK3B it was 5%; in the experiment on HASPIN, 16%; with HCK, 24%. The “%Inh” value in the experiment on HIPK1 is reported as 0%; in the experiment with HIPK2 it was 11%; with HIPK3, 0%; in the experiment on HIPK4, 6%.

As to `COc1cc(Nc2nccc(N3CCC(NC(=O)c4cccc(NC(C)=O)c4)C3)n2)cc(OC)c1OC` (stereo not shown) [GSK1379754], the “%Inh” value is on record as 18% with GRK4; 0% with GRK7; 0% in the experiment with GSK3A; 0% with GSK3B; 30% in the experiment on HASPIN; 0% with HCK. The “%Inh” value came out at 3% in the experiment on HIPK1, 0% with HIPK2, 0% in the experiment on HIPK3 and 0% with HIPK4.

Regarding `COc1ccc(Nc2ncc(C#N)c(Nc3ccccc3C(N)=O)n2)cc1N1CCN(C)CC1.Cl` [GSK1558669], the “%Inh” value in the experiment with GRK4 was 96%; in the experiment on GRK7, 46%; in the experiment on GSK3A, 99.8%; with GSK3B, 99.8%; in the experiment on HASPIN it was 88%; in the experiment on HCK, 98.8%. In addition, the “%Inh” value was 100% in the experiment on HIPK1, 98.8% in the experiment on HIPK2, 99.8% with HIPK3 and 89% in the experiment on HIPK4.

Turning to `Cl.Nc1ncnc2occ(-c3ccc(NC(=O)Nc4cc(C(F)(F)F)ccc4F)cc3)c12` [SB-707548], the “%Inh” value with GRK4 is recorded as 0%; with GRK7 it was 0%; with GSK3A it was 68%; with GSK3B it was 8%; with HASPIN, 0%; in the experiment with HCK it was 71%. Moreover, the “%Inh” value is given as 63% with HIPK1, 50% with HIPK2, 77% in the experiment on HIPK3 and 99.2% in the experiment on HIPK4.

In the case of `c1ccc(-c2n[nH]cc2-c2ccnc3ccccc23)nc1` [GW271431], the “%Inh” value in the experiment with GRK4 is reported as 0%; in the experiment on GRK7, 23%; with GSK3A it was 15%; in the experiment on GSK3B it was 17%; with HASPIN it was 10%; with HCK, 0%. Moreover, the “%Inh” value with HIPK1 is given as 15%; in the experiment on HIPK2 it was 0%; in the experiment with HIPK3, 26%; with HIPK4, 0%.

As to `O=C1Cc2cc(Nc3nc(NCc4cccc(S(=O)(=O)C(F)(F)F)c4)ncc3C(F)(F)F)ccc2N1`, the “%Inh” value with GRK4 is reported as 8%; in the experiment with GRK7, 0%; in the experiment with GSK3A, 47%; with GSK3B it was 0%; with HASPIN it was 8%; with HCK, 21%. Moreover, the “%Inh” value is given as 0% in the experiment on HIPK1, 7% in the experiment on HIPK2, 0% with HIPK3 and 0% with HIPK4.
